{"source": "ChEMBL document CHEMBL3988442", "about": "“University of Dundee, Small-Polar-MMV Screening Library” (2021)", "note": "Among all 53,000 compounds or so, about 900 (1.7%) showed an effect of 50% or more. The full list was thinned out, with strong results kept by preference."}
{"test_system": "Mycobacterium tuberculosis", "assay": "Cornell - Phenotypic assay to identify agents that inhibit growth of Mycobacterium tuberculosis", "type": "functional", "parameters": "scale not given: direction of the effect not stated beside the values", "conditions": "10 mM as filed; unlikely as a test dose", "units": {"Percent Effect": "%"}}
{"compound": "COc1cccc(Nc2nc(N3CCCC3)nc3c2CNCC3)c1.Cl", "Percent Effect": 17.23}
{"compound": "Cc1cc(N2CCOCC2)ccc1NC(C)c1nc(C(C)(C)C)no1", "note": "(configuration not stated)", "Percent Effect": 76.4}
{"compound": "Cc1nc(-c2cccc(N3CCC(N4CCCC4)CC3)c2)cs1", "Percent Effect": 50.87}
{"compound": "CC(=O)NCCC1CCCCN1S(=O)(=O)c1cccc(Cl)c1", "note": "(configuration not stated)", "Percent Effect": -47.8}
{"compound": "CS(=O)(=O)N1CCC(CNC(=O)c2cnccn2)CC1", "Percent Effect": -29.61}
{"compound": "O=C(c1n[nH]c(=O)c2ccccc12)N1CCCCC1c1ccn[nH]1", "note": "(configuration not stated)", "Percent Effect": -33.63}
{"compound": "COc1ccc(C2CN(c3cc(C)ncn3)CCN2C(C)=O)cc1", "note": "(configuration not stated)", "Percent Effect": -53.77}
{"compound": "Cc1nonc1CNC(=O)C(C)Oc1cccc(F)c1", "note": "(configuration not stated)", "Percent Effect": 53.11}
{"compound": "Cn1cnnc1S(=O)(=O)C1CCN(S(=O)(=O)c2ccc(Cl)s2)CC1", "Percent Effect": 6.004}
{"compound": "CC(=O)NCC(=O)N1Cc2nccn2CC(Cn2cccn2)C1", "note": "(configuration not stated)", "Percent Effect": 8.126}
{"compound": "Cc1cc(C)n(C2=NC(NCCC(C)C)c3c(sc4c3CCCC4)N2)n1", "note": "(configuration not stated)", "Percent Effect": 1.366}
{"compound": "Cc1cc(C)nc(C2CCN(C(=O)c3cncnc3C)C2)n1", "note": "(configuration not stated)", "Percent Effect": -38.99}
{"compound": "O=C(NCCc1csc(-c2cccnc2)n1)c1cnn2c1CCCC2", "Percent Effect": -3.716}
{"compound": "CC(C)=CCN1CCC2(CC1)CC(=O)N(Cc1cc(F)cc(F)c1)C2", "Percent Effect": 20.01}
{"compound": "CC(C)C1SCC(=O)Nc2c1cnn2C(C)C", "note": "(configuration not stated)", "Percent Effect": 18.65}
{"compound": "CN(C(=O)Cn1nnnc1C(C)(C)C)c1ccccc1", "Percent Effect": -5.466}
{"compound": "O=C(O)C(F)(F)F.O=C(c1cocn1)N1C[C@H]2CCC[C@@]2(COc2ccccn2)C1", "Percent Effect": 78.33}
{"compound": "OCCn1nnnc1Cc1ccc(Br)cc1", "Percent Effect": 32.76}
{"compound": "Cc1occc1C(=O)N1CCCC(C2=Nc3ccccc3S(=O)(=O)N2)C1", "note": "(configuration not stated)", "Percent Effect": 60.62}
{"compound": "CCN(Cc1nc(Cc2ccccc2)no1)C1CC1", "Percent Effect": -4.646}
{"compound": "CCc1nccn1C1CCCN(C(=O)c2cn3c(C)cccc3n2)C1", "note": "(configuration not stated)", "Percent Effect": 3.072}
{"compound": "CC(C)OCCC(=O)NS(=O)(=O)N1CCOc2ccccc21", "Percent Effect": 29.29}
{"compound": "c1cnc(N2CCC(c3csc(Nc4cnccn4)n3)CC2)nc1", "Percent Effect": 78.58}
{"compound": "COc1ccc2c3c1CN(C(=O)N(C)C)CC3=CC(C)(C)CO2", "Percent Effect": 89.58}
{"compound": "Cc1cccc(C2(O)CCN(Cc3ccccc3N3CCCC3)CC2)c1", "Percent Effect": 33.4}
{"compound": "COc1ccc(C(=O)NC2CC2)c(OC)c1", "Percent Effect": 29.69}
{"compound": "COc1cc(CNC(=O)c2csc(Br)c2)ccn1", "Percent Effect": 5.577}
{"compound": "Cc1cnn(Cc2ccc(NC(=O)N[C@@H]3C=C[C@H](CO)C3)cc2)c1", "Percent Effect": 20.48}
{"compound": "Cc1nc(-c2cc(C(=O)O)co2)cs1", "Percent Effect": 58.57}
{"compound": "CCNC(=O)N1CCN(c2nc3ccccc3n2C)CC1", "Percent Effect": 17.71}
{"compound": "COc1cc(C(=O)NS(=O)(=O)c2cccc(C#N)c2)ccc1C", "Percent Effect": 15.37}
{"compound": "Cc1cn2nc(N3CCn4c(nnc4C(C)C)C3)sc2n1", "Percent Effect": -4.534}
{"compound": "Fc1cnc(N2CCO[C@H]3[C@H](OCC4CCOCC4)CC[C@@H]32)nc1.O=C(O)C(F)(F)F", "Percent Effect": -12.23}
{"compound": "CN(C(=O)Cn1nc(-c2ccccc2F)ccc1=O)C1CCS(=O)(=O)C1", "note": "(configuration not stated)", "Percent Effect": 18.26}
{"compound": "Cc1cc(C(=O)N(C)CCN(C)C(=O)OC(C)(C)C)oc1C", "Percent Effect": -8.303}
{"compound": "O=C(Cc1ccccc1)NCc1ccc(-c2ccccc2C(=O)O)cn1", "Percent Effect": 48.74}
{"compound": "O=C(NCC1CCOC1)c1csc(-c2ccc(F)cc2)n1", "note": "(configuration not stated)", "Percent Effect": -10.74}
{"compound": "Cc1ccc(CN(CC(=O)NC2CCOCC2)c2ccc(F)cc2)o1", "Percent Effect": 92.31}
{"compound": "COc1cccc(C(=O)Oc2cc(=O)n3cccc(C)c3n2)c1", "Percent Effect": 35.2}
{"compound": "Cc1nc(Cn2c3c(ccc2=O)CC(NC(N)=O)CC3)cs1", "note": "(configuration not stated)", "Percent Effect": -11.16}
{"compound": "Cc1cc(C)c2c(N3CCN(C(=O)N4CCOCC4)CC3)ncnc2n1", "Percent Effect": -18.35}
{"compound": "Cc1cc(CN(C)C(=O)CN2CCCCCC2=O)no1", "Percent Effect": 6.807}
{"compound": "Nc1nc2nc(C3CCN(C(=O)c4cscn4)C3)ccc2s1", "note": "(configuration not stated)", "Percent Effect": -97.96}
{"compound": "COCC(=O)N1CCCC(c2nc(N(C)C)ncc2-c2ccccc2)C1", "note": "(configuration not stated)", "Percent Effect": 21.17}
{"compound": "CCCN1CCC(Cc2noc(-c3cccnc3OC)n2)CC1", "Percent Effect": 20.11}
{"compound": "CCN(Cc1nc(C)no1)C(=O)C1CC(=O)N(Cc2ccccn2)C1", "note": "(configuration not stated)", "Percent Effect": 0.6142}
{"compound": "Cc1ccc(CN2CCN(CC3CC3)[C@@H]3CS(=O)(=O)C[C@@H]32)cc1C", "Percent Effect": 21.5}
{"compound": "COCCN1C(=O)CC(N2CCN(c3ccccc3)CC2)C1=O", "note": "(configuration not stated)", "Percent Effect": 12.26}
{"compound": "CC(C)(Oc1ccc(F)cc1)C(=O)NCc1ccco1", "Percent Effect": 22.85}
{"compound": "COCCC1(CNC(=O)Nc2ccc(-n3cccn3)cc2)CCC1", "Percent Effect": 21.41}
{"compound": "Cn1ncc2c1NC(=O)CC2c1cc(Cl)ccc1F", "note": "(configuration not stated)", "Percent Effect": 13.85}
{"compound": "Cc1cccc(S(=O)(=O)N2C[C@@H]3C[C@@H](c4nnc(C)[nH]4)O[C@@H]3C2)c1", "Percent Effect": -10.6}
{"compound": "O=C(CC1CCN(c2cccnn2)CC1)NCCO", "Percent Effect": 12.72}
{"compound": "COc1cccc(O[C@H]2CCN(c3nc(C)cc(C)n3)CC[C@@H]2O)c1", "Percent Effect": 6.067}
{"compound": "O=C(Cc1ccn[nH]1)N1CCc2cc(Br)sc2C1", "Percent Effect": 17.86}
{"compound": "CNc1ncc(-c2csc(NC(=O)C[C@H]3COCCN3)n2)cn1.Cl", "Percent Effect": -17.99}
{"compound": "Cc1cnn(CC2CCCN2C(=O)c2cccc(S(C)(=O)=O)c2)c1", "note": "(configuration not stated)", "Percent Effect": 1.06}
{"compound": "CN1CCN(c2nc(O)cc(Cc3ccccc3F)n2)CC1", "Percent Effect": 10.81}
{"compound": "Cc1nc(N2CCC(CC(=O)N3CCCC3)CC2)c2cnn(C)c2n1", "Percent Effect": 3.468}
{"compound": "Cc1nc(CCC(N)=O)cc(C2CCCCN2S(C)(=O)=O)n1", "note": "(configuration not stated)", "Percent Effect": 34.9}
{"compound": "O=C(Cn1ccnc1)N1C[C@@H]2CC[C@H](Oc3ccccc3F)[C@@H]2C1", "Percent Effect": -34.19}
{"compound": "Cc1cc(C)c2[nH]c(=O)c(CN3CCC(O)(CN(C)C)C3)cc2c1", "note": "(configuration not stated)", "Percent Effect": 15.85}
{"compound": "Cc1cccc(COc2ccc(C(C)NC(=O)CNC(N)=O)cc2)c1", "note": "(configuration not stated)", "Percent Effect": 14.07}
{"compound": "CN(C)[C@@H]1CN(Cc2ccc(O)cc2)C[C@H]1c1cn(C)c2ccccc12.Cl", "Percent Effect": -25.68}
{"compound": "CSCC(CCO)Nc1nc(C(F)F)nc2ccccc12", "note": "(configuration not stated)", "Percent Effect": 41.07}
{"compound": "O=C(NCc1cccnc1)c1nc2c(s1)CCCN2C(=O)C1CC1.O=C(O)C(F)(F)F", "Percent Effect": 6.625}
{"compound": "CCOc1cccc2c1OCC(C(=O)NS(=O)(=O)c1c(C)noc1C)=C2", "Percent Effect": 106}
{"compound": "Nc1no[n+]([O-])c1C(=O)NCc1ccccn1", "Percent Effect": -59.59}
{"compound": "COc1cccc(CNCc2cccc(Cl)c2)c1O", "Percent Effect": 2.888}
{"compound": "Cc1cnc(NC(=O)c2csc(NCC(C)C)n2)s1", "Percent Effect": 60.38}
{"compound": "O=C(CN1CCC2(CC1)NC(=O)c1cc(Br)ccc1N2)NC1CC1", "Percent Effect": -67.58}
{"compound": "COc1ccccc1NC(=O)c1ccc(C)n1C", "Percent Effect": 27.91}
{"compound": "Clc1ccc(OCCc2cc(C3CCN(c4ncccn4)C3)n[nH]2)cc1", "note": "(configuration not stated)", "Percent Effect": 81.19}
{"compound": "CCC(CO)NCc1ccc(-c2ccc(Br)cc2)o1.Cl", "note": "(configuration not stated)", "Percent Effect": 52.02}
{"compound": "CC(C)OCCCNC(=O)CN1CCN(c2nccs2)CC1", "Percent Effect": 4.56}
{"compound": "CNc1cc(-c2cccc(CN)c2)c2cc[nH]c2n1", "Percent Effect": 80.74}
{"compound": "CC[C@@H]1N(CC2CC2)CCC[C@]12CCC(=O)N2CCOC.O=C(O)C(F)(F)F", "Percent Effect": 52.28}
{"compound": "O=C(O)c1ccc(S(=O)(=O)Nc2cnn(CC(F)(F)F)c2)cc1", "Percent Effect": 41.5}
{"compound": "O=C1CCC2(CCN(Cc3cscn3)CC2)CN1CCCO", "Percent Effect": 5.461}
{"compound": "COCCN1CC(C(=O)Nc2ccc3c(c2)CCC(=O)N3C)CC1=O", "note": "(configuration not stated)", "Percent Effect": -14.74}
{"compound": "CN(C)[C@@H]1CN(C(=O)c2cc3cccc(F)c3[nH]2)C[C@H]1O", "Percent Effect": 57.85}
{"compound": "CCN(CC)S(=O)(=O)N1CC[C@H](c2ccccc2)[C@@H]2[C@H]1CCCCN2C", "Percent Effect": 1.905}
{"compound": "Cc1ccnc(C2CCN(C(=O)c3cnn(C)c3)CC2)n1", "Percent Effect": 19.18}
{"compound": "CCC1CCCCN1C(=O)Cn1nc(-c2ccc(C)s2)cc(N)c1=O", "note": "(configuration not stated)", "Percent Effect": 45.47}
{"compound": "CC(C)[C@H](NC(=O)N1CCN(c2ccc(Cl)cc2)CC1)C(=O)NC1CC1", "Percent Effect": 4.583}
{"compound": "COc1cc2nc(NCc3ccc(C)nc3)nc(N)c2cc1OC", "Percent Effect": 50.73}
{"compound": "CN(Cc1cccc(F)c1)C(=O)CN1CCCCC1Cn1cncn1", "note": "(configuration not stated)", "Percent Effect": -21.34}
{"compound": "CC(C)Sc1ncccc1C(=O)NCc1ccc(O)cc1", "Percent Effect": -23.95}
{"compound": "CCc1sc(-c2nnc(CNCCn3cccn3)o2)cc1C", "Percent Effect": -21.28}
{"compound": "Cc1nc2sccn2c1CN(CCCN(C)C)Cc1ccccn1.O=C(O)CC(O)(CC(=O)O)C(=O)O", "Percent Effect": 51.28}
{"compound": "O=C(O)C(F)(F)F.O=C(O)C(F)(F)F.c1cnc(N2CCO[C@H]3CN(Cc4ccsc4)C[C@H]32)nc1", "Percent Effect": 5.511}
{"compound": "Cc1cc(CN(C)C2CCCN(Cc3noc(C4CC4)n3)C2)on1", "note": "(configuration not stated)", "Percent Effect": 2.145}
{"compound": "CC(C)CN1CCC(c2nc3ccc(NC(C)C)cn3n2)CC1.O=C(O)C(F)(F)F.O=C(O)C(F)(F)F", "Percent Effect": 2.767}
{"compound": "CN(C)C(=O)[C@@H]1CCO[C@@H]2CCN(CCc3ccccc3)C[C@@H]21.O=C(O)C(F)(F)F", "Percent Effect": 4.406}
{"compound": "O=C(CC1CC1)N1CCN(Cc2ccncc2)c2ncccc2C1.O=C(O)C(F)(F)F.O=C(O)C(F)(F)F", "Percent Effect": 7.793}
{"compound": "CCOC(C)c1nc(Cn2cc(-n3cccc3)cn2)cs1", "note": "(configuration not stated)", "Percent Effect": 56.69}
{"compound": "O=C(Nc1ccccc1OCCc1ccccn1)NC1CCOCC1", "Percent Effect": -20.67}
{"compound": "Cc1cnc(C)c(N2CCCC(CO)(Cc3ccccc3C)C2)n1", "note": "(configuration not stated)", "Percent Effect": 5.498}
{"compound": "c1cc(CNCC2CNc3ccnn3C2)cc(OC2CCCCC2)n1", "note": "(configuration not stated)", "Percent Effect": -14.29}
{"compound": "Cn1cccc1C(O)CNC(=O)COc1ccc(Cl)cc1Cl", "note": "(configuration not stated)", "Percent Effect": 63.83}
{"compound": "Cc1cc(NC(=O)NCc2ccncc2)ccc1OC(C)C", "Percent Effect": 88.24}
{"compound": "COC(=O)Cc1cn2cc(C(F)(F)F)ccc2n1", "Percent Effect": -22.96}
